Most compounds without a hit are left out; they make up all but 1.8% or so of the library.
USP10 inh: inhibitors of human USP10 deubiquitinase. purified USP10, Ub-rhodamine fluorescence, 60 min. inhibition, % at 20 µM. actives 1.1% (n = 47,000). AID 1645856
Target sequence (Q14694 whole entry, looked up): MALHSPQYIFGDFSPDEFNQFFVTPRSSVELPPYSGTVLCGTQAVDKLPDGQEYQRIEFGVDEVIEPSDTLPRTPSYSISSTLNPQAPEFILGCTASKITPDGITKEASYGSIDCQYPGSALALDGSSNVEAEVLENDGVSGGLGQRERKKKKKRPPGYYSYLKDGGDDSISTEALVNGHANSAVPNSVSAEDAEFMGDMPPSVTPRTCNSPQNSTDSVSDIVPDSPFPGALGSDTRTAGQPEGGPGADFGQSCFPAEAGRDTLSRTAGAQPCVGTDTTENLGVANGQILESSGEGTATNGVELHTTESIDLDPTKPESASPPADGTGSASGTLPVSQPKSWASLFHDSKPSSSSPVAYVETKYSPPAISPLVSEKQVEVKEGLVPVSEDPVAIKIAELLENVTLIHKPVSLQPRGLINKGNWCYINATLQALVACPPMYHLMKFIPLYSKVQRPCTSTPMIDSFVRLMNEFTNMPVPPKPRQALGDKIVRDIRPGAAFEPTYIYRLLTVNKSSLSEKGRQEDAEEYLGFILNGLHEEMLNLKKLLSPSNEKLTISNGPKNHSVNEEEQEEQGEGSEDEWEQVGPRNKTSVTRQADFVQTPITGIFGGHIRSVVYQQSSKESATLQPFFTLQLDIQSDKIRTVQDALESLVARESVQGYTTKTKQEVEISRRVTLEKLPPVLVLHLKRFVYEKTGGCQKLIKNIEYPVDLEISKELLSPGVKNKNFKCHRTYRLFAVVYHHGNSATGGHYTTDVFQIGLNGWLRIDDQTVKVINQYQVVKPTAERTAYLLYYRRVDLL
USP7 block: inhibitors of human USP7 deubiquitinase; AID 1645854; purified USP7, Ub-rhodamine cleavage fluorescence; actives 0.3% (n = 47,000); Q93009; inhibition, % at 20 µM
OTUD3 block: inhibitors of human OTUD3 deubiquitinase | inhibition, % at 25 µM | purified OTUD3, Ub-rhodamine fluorescence, 2 h | actives 0.7% (n = 47,000) | AID 1645858 | Q5T2D3
UCHL1 block: human UCHL1 deubiquitinase inhibition | P09936 | purified UCHL1, Ub-rhodamine cleavage fluorescence | actives 0.2% (n = 47,000) | inhibition, % at 20 µM
Each line names hits and unclear results; the compound was inactive in the other large screens. No stated cut-off is given here; in the data, active means inhibition above about 30%; inactive means the rest.

Cc1c(C(=O)N2CCCC2)c(S(=O)(=O)NCc2ccco2)c(C)n1C	none
O=C(NCc1ccc2c(c1)OCO2)c1cc2c(s1)-c1ccccc1OC2	none
CCC1OC(O)(C(C)C(O)C(C)C2OC(=O)/C(C)=C/C(C)=CC(C)C(O)C(C)C/C(C)=C/C=C/C2OC)CC(OC(=O)/C=C/C(=O)NC2=C(O)CCC2=O)C1C (stereo not given)	USP10 inh 39, OTUD3 block 32
CS(=O)(=O)N(CC(=O)Nc1ccc(F)c(F)c1)c1ccc2c(c1)OCO2	none
COc1cccc(C(=O)Nc2nc(-c3nnn(-c4ccc(C)c(F)c4)c3C)ns2)c1	USP10 inh 48
COc1ccccc1NC(=O)Cn1cc(C(=O)c2ccc(C)cc2)c(=O)c2cc(Cl)ccc21	USP10 inh 31.0
O=C(C1CCN(c2nc(-c3ccccc3)no2)CC1)N1CCN(c2ccc(F)cc2)CC1	none
CC1=C(C)C(c2c(-c3ccc(C)cc3)[nH]c3ccccc23)N(C(C)(C)C)C1=O (stereo not given)	USP10 inh 41, USP7 block 32
O=C(NCCc1ccc(Cl)cc1)c1cnc2sccn2c1=O	none
CC(C(=O)NCc1ccc(F)cc1)n1cccc1C(=O)c1ccccc1 (stereo not given)	OTUD3 block 73.7
Cc1cc(Cl)ccc1OCC(=O)Nc1ncnc2sc3c(c12)CCCC3	none
CNC(=O)c1ccc(NC(=O)c2cn3ccc(C)cc3n2)cc1	none
COc1ccc(NCc2cc(=O)n3[nH]c(NCc4ccc(C(C)C)cc4)nc3n2)cc1	none
Cc1c(O)ccc2c(=O)c(-c3cc4ccccc4o3)coc12	none
Cc1ccc(NC(=O)c2nnn(-c3cccc(F)c3)c2C)cc1C	none
COC1C(CO)O[C@@H](O[C@H](C[C@@]2(C)[C@H](C)CCC(=O)[C@@H]2C)/C(C)=C/Cc2c(O)c(Cl)c(C)c(C=O)c2O)C(O)C1O (stereo not given in full)	none
O=c1cc(CNc2ccc(Br)cc2)nc2nc(-c3ccccc3)[nH]n12	OTUD3 block 36.0
CC(=O)N1CCn2c(c(C(=O)Nc3ccccc3)c3cccnc32)C1	none
Cc1ccc(C(=O)N2CCN(C(=O)c3cc(-c4ccccn4)n[nH]3)CC2)cc1	none
Cc1nc(-c2cc3cc(Cl)ccc3o2)cs1	none
Cc1ccc(S(=O)(=O)N2CCC(c3c(C)[nH]c4ccccc34)CC2)cc1	none
NC(=O)c1nc(-c2ccccn2)nc2c1[nH]c(=O)n2-c1ccc2c(c1)OCO2	OTUD3 block 45
O=C1N(c2cccnc2)C(=O)C2(Cc3ccccc3)CCN(Cc3ccc(F)cc3)CCN12 (stereo not given)	none
CCc1cc(=O)n(CC(=O)Nc2ccc(F)c(F)c2)c(N2CCOCC2)n1	none
CCOc1ccc2c(c1)c(=O)c(C(=O)c1ccc(C)cc1)cn2CC(=O)Nc1ccc(OC)c(OC)c1	USP10 inh 48, OTUD3 block 36
NC(=O)c1nc(-c2cccnc2)nc2c1[nH]c(=O)n2-c1ccc2c(c1)OCO2	OTUD3 block 48
O=C(c1cc(Cl)ccc1Cl)N1CCN(c2ccc3nnc(-c4ccco4)n3n2)CC1	none
CCOc1ccc2c(c1)c(=O)c(C(=O)c1ccc(F)cc1)cn2CC(=O)Nc1ccc(F)cc1	USP7 block 47, UCHL1 block 30
COc1ccc(C(=O)/C=C\c2cn(CCC(=O)O)nc2-c2ccc(OC)c(OC)c2)cc1	none
Cc1c(C(=O)N(C)c2nc3c(s2)CCc2occc2-3)oc2ccccc12	OTUD3 block 36
O=C(COc1ccc(Cl)cc1)Nc1ccc(-c2cn3cccnc3n2)cc1	none
O=C(CC1C(=O)Nc2nc3ccccc3n21)Nc1cccc2ccccc12 (stereo not given)	USP10 inh 53.8
COc1ccc(-c2nn(-c3ccccc3)cc2/C=C/C(=O)Nc2ccc(C(C)=O)cc2)cc1OC	OTUD3 block 47
COc1ccccc1CC(=O)N(C)C(c1ccccc1)c1ccccc1	OTUD3 block 35
COc1ccc(-n2c(SCC(=O)Nc3cc(Cl)ccc3C(=O)O)nc3ccccc3c2=O)cc1Cl	USP10 inh 59, USP7 block 35
Cc1ccc([N+](=O)[O-])cc1S(=O)(=O)Nc1cc2sc(=O)oc2c2ccccc12	USP10 inh 37, OTUD3 block 33
CC(C)(C)C(=O)C1C2C(=O)N(c3ccc4c(c3)OCO4)C(=O)C2C2c3ccccc3C=CN12 (stereo not given)	OTUD3 block 55
O=C(CC1C(=O)Nc2nc(-c3ccccc3)nn21)Nc1cccc2ccccc12 (stereo not given)	none
N#Cc1ccc(NC(=O)Nc2cccn(Cc3ccccc3Br)c2=O)cc1	USP10 inh 51, OTUD3 block 45
Cc1cc(C)cc(C(=O)N2C[C@H](c3nc(-c4cccnc4)no3)[C@@H](C)C2)c1	none
